PubChem BioAssay AID1159580 (chemical genetic matrix, 2015)
“And” between values parts separate entries of the source, which are not always exact repeats. Identical values can stand only once. The whole screen tested about 5,500 compounds, of which about 2,000 (36%) were called active. About 18% were inconclusive and are not listed. Rule as the data show it: active = normalized growth mostly below about 0.91 (no sharp cut-off); inconclusive = no clear call, values can overlap the other calls; inactive = mostly above about 0.92. The list shows a part of the results.

Assay: chemical genetic growth profiling, strain panel (AID 1159580);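 also: tested at 20 µM; growth read once vehicle control cultures reached saturation at 30 °C; 1 = growth at the plate median or of vehicle wells; lower values mean less growth of the strain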
Details: S. cerevisiae deletion strains, growth OD

Measured: normalized growth

CC(=O)OCC1=C(C(=O)O)N2C(=O)[C@@H](NC(=O)Cc3cccs3)[C@H]2SC1
inactive: locus YAL013W, strain DEP1, stronger effect = lower value 0.991 | locus YAL021C, strain ccr4, stronger effect = lower value 1.03 | locus YAL026C, strain drs2, stronger effect = lower value 0.991 | locus YAL030W, strain snc1, stronger effect = lower value 1.02 | locus YBL061C, strain skt5, stronger effect = lower value 1.03 | locus YBR009C, strain hhf1, stronger effect = lower value 0.974 | locus YBR021W, strain FUR4, stronger effect = lower value 1.01 | locus YBR023C, strain chs3, stronger effect = lower value 1.03 | locus YBR171W, strain sec66, stronger effect = lower value 1.02 | locus YBR229C, strain ROT2, stronger effect = lower value 0.948 | locus YBR231C, strain swc5, stronger effect = lower value 0.988 | locus YBR279W, strain paf1, stronger effect = lower value 0.987 | locus YCL011C, strain gbp2, stronger effect = lower value 0.973 | locus YCL016C, strain dcc1, stronger effect = lower value 0.986 | locus YCL029C, strain bik1, stronger effect = lower value 0.984 | locus YCL069W, strain vba3, stronger effect = lower value 1.01 | locus YCR088W, strain abp1, stronger effect = lower value 1.01 | locus YDL005C, strain med2, stronger effect = lower value 1.03 | locus YDL035C, strain GPR1, stronger effect = lower value 0.96 | locus YDL040C, strain nat1, stronger effect = lower value 1.02 | locus YDL074C, strain BRE1, stronger effect = lower value 0.993 | locus YDL101C, strain DUN1, stronger effect = lower value 0.989 | locus YDL134C, strain PPH21, stronger effect = lower value 0.959 | locus YDL185W, strain tfp1, stronger effect = lower value 0.965 | locus YDL192W, strain arf1, stronger effect = lower value 0.977 | locus YDR001C, strain nth1, stronger effect = lower value 1.02 | locus YDR069C, strain doa4, stronger effect = lower value 1.03 | locus YDR101C, strain arx1, stronger effect = lower value 0.972 | locus YDR137W, strain rgp1, stronger effect = lower value 0.962 | locus YDR150W, strain NUM1, stronger effect = lower value 0.983 | locus YDR159W, strain sac3, stronger effect = lower value 1.05 | locus YDR162C, strain NBP2, stronger effect = lower value 0.948 | locus YDR195W, strain ref2 1.04 | locus YDR297W, strain sur2, stronger effect = lower value 1.02 | locus YDR318W, strain mcm21, stronger effect = lower value 0.991 | locus YDR334W, strain swr1, stronger effect = lower value 0.986 | locus YDR335W, strain msn5, stronger effect = lower value 0.99 | locus YDR388W, stronger effect = lower value 0.981 | locus YDR392W, strain spt3, stronger effect = lower value 0.959 | locus YDR502C, strain sam2, stronger effect = lower value 0.997 | locus YEL003W, strain gim4, stronger effect = lower value 1 | locus YEL037C, strain rad23, stronger effect = lower value 1 | locus YEL061C, strain CIN8 (second series), stronger effect = lower value 1.01 | locus YEL061C, strain CIN8, stronger effect = lower value 0.984 | locus YER015W, strain faa2, stronger effect = lower value 0.972 | locus YER016W, strain bim1, stronger effect = lower value 0.987 | locus YER110C, stronger effect = lower value 0.972 | locus YER111C, strain swi4, stronger effect = lower value 0.995 | locus YER155C, strain BEM2 (second series), stronger effect = lower value 1 | locus YER155C, strain BEM2, stronger effect = lower value 1 | locus YER167W, strain BCK2, stronger effect = lower value 0.986 | locus YFR010W, strain ubp6, stronger effect = lower value 1.01 | locus YGL078C, strain dbp3, stronger effect = lower value 0.987 | locus YGL086W, strain mad1, stronger effect = lower value 0.979 | locus YGL167C, strain pmr1, stronger effect = lower value 1.02 | locus YGL173C, strain kem1, stronger effect = lower value 0.987 | locus YGL227W, strain vid30, stronger effect = lower value 1.04 | locus YGL240W, strain doc1, stronger effect = lower value 1.06 | locus YGL248W, strain PDE1, stronger effect = lower value 1.01 | locus YGL253W, strain hxk2, stronger effect = lower value 1 | locus YGR135W, strain pre9, stronger effect = lower value 1.04 | locus YGR252W, strain gcn5, stronger effect = lower value 1.03 | locus YHR013C, strain ard1, stronger effect = lower value 1.03 | locus YHR027C, strain rpn1, stronger effect = lower value 0.994 | locus YHR030C, strain SLT2, stronger effect = lower value 0.977 and 0.94 | locus YHR079C, strain IRE1 (second series), stronger effect = lower value 0.995 | locus YHR079C, strain IRE1, stronger effect = lower value 0.976 | locus YHR094C, strain hxt1, stronger effect = lower value 0.982 | locus YHR129C, strain ARP1, stronger effect = lower value 0.984 | locus YHR142W, strain chs7, stronger effect = lower value 0.995 | locus YHR200W, strain rpn10, stronger effect = lower value 0.983 | locus YIL066C, strain RNR3, stronger effect = lower value 0.972 | locus YIL073C, strain SPO22, stronger effect = lower value 1.04 | locus YIL125W, strain kgd1, stronger effect = lower value 0.983 | locus YIR030C, strain dcg1, stronger effect = lower value 0.99 | locus YJL092W, strain hpr5, stronger effect = lower value 1.01 | locus YJL095W, strain BCK1 (second series), stronger effect = lower value 1 | locus YJL095W, strain BCK1, stronger effect = lower value 1.05 and 0.96 | locus YJL115W, strain asf1, stronger effect = lower value 1.02 | locus YJL129C, strain trk1, stronger effect = lower value 1.05 | locus YJL134W, strain LCB3, stronger effect = lower value 0.99 | locus YJL154C, strain vps35, stronger effect = lower value 1.02 | locus YJL164C, strain tpk1, stronger effect = lower value 0.972 | locus YJL166W, strain qcr8, stronger effect = lower value 0.996 | locus YJL168C, strain set2, stronger effect = lower value 0.986 | locus YJL187C, strain SWE1 (second series), stronger effect = lower value 1.01 | locus YJL187C, strain SWE1, stronger effect = lower value 1.01 | locus YJR043C, strain POL32, stronger effect = lower value 0.963 | locus YJR066W, strain TOR1, stronger effect = lower value 0.995 | locus YJR075W, strain HOC1, stronger effect = lower value 1 | locus YKL009W, strain mrt4, stronger effect = lower value 1 | locus YKL068W, stronger effect = lower value 0.977 | locus YKL085W, strain MDH1 (second series), stronger effect = lower value 0.966 | locus YKL085W, strain MDH1, stronger effect = lower value 0.966 | locus YKL160W, strain elf1, stronger effect = lower value 1.01 | locus YKR001C, strain vps1, stronger effect = lower value 0.986 | locus YKR026C, strain gcn3, stronger effect = lower value 1.04 | locus YKR091W, strain srl3, stronger effect = lower value 0.999 | locus YLL001W, strain dnm1, stronger effect = lower value 0.992 | locus YLL026W, stronger effect = lower value 1.02 | locus YLL041C, strain sdh2, stronger effect = lower value 1.02 | locus YLR027C, strain aat2, stronger effect = lower value 1.01 | locus YLR039C, strain RIC1, stronger effect = lower value 0.986 | locus YLR058C, strain SHM2, stronger effect = lower value 0.978 | locus YLR102C, strain apc9, stronger effect = lower value 0.987 | locus YLR113W, strain HOG1, stronger effect = lower value 0.971 | locus YLR221C, strain rsa3, stronger effect = lower value 0.996 | locus YLR258W, strain gsy2, stronger effect = lower value 1 | locus YLR262C, strain YPT6 (second series), stronger effect = lower value 1.01 | locus YLR262C, strain YPT6, stronger effect = lower value 0.937 | locus YLR268W, strain sec22, stronger effect = lower value 0.975 | locus YLR320W, strain mms22, stronger effect = lower value 0.978 | locus YLR330W, strain CHS5, stronger effect = lower value 0.99 | locus YLR342W, strain FKS1 (second series), stronger effect = lower value 1 | locus YLR342W, strain FKS1, stronger effect = lower value 0.992 | locus YLR357W, strain rsc2, stronger effect = lower value 0.991 | locus YLR370C, strain arc18, stronger effect = lower value 1 | locus YLR371W, strain rom2, stronger effect = lower value 0.998 | locus YLR384C, strain iki3, stronger effect = lower value 1.03 | locus YLR418C, strain cdc73, stronger effect = lower value 1.01 | locus YML016C, strain PPZ1, stronger effect = lower value 0.996 | locus YML032C, strain rad52, stronger effect = lower value 0.98 | locus YML120C, strain ndi1, stronger effect = lower value 1 | locus YML124C, strain tub3, stronger effect = lower value 0.985 | locus YMR058W, strain fet3, stronger effect = lower value 0.923 | locus YMR078C, strain ctf18, stronger effect = lower value 0.986 | locus YMR125W, strain sto1, stronger effect = lower value 1.03 | locus YMR129W, stronger effect = lower value 1.02 | locus YMR205C, strain PFK2, stronger effect = lower value 1.02 | locus YMR223W, strain ubp8, stronger effect = lower value 1.01 | locus YMR231W, strain pep5, stronger effect = lower value 1.01 | locus YMR263W, strain SAP30, stronger effect = lower value 0.998 | locus YMR307W, strain GAS1, stronger effect = lower value 0.898 | locus YNL067W, strain RPL9B, stronger effect = lower value 1.01 | locus YNL071W, strain lat1, stronger effect = lower value 0.994 | locus YNL183C, strain NPR1, stronger effect = lower value 0.919 | locus YNL209W, strain ssb2, stronger effect = lower value 1 | locus YNL233W, strain BNI4, stronger effect = lower value 1.03 | locus YNL248C, strain rpa49, stronger effect = lower value 0.993 | locus YNL250W, strain rad50, stronger effect = lower value 0.995 | locus YNL271C, strain bni1, stronger effect = lower value 1 | locus YNL298W, strain CLA4, stronger effect = lower value 0.979 | locus YNL307C, strain MCK1, stronger effect = lower value 0.988 | locus YNL322C, strain KRE1 (second series), stronger effect = lower value 1.01 | locus YNL322C, strain KRE1, stronger effect = lower value 0.989 | locus YNR049C, strain mso1, stronger effect = lower value 1.02 | locus YNR052C, strain pop2, stronger effect = lower value 0.985 | locus YOL006C, strain TOP1, stronger effect = lower value 1.13 | locus YOL012C, strain htz1 0.756 | locus YOL147C, strain pex11, stronger effect = lower value 0.986 | locus YOR001W, strain rrp6, stronger effect = lower value 1.02 | locus YOR061W, strain CKA2, stronger effect = lower value 0.968 | locus YOR069W, strain VPS5, stronger effect = lower value 0.987 | locus YOR070C, strain gyp1, stronger effect = lower value 0.995 | locus YOR080W, strain dia2, stronger effect = lower value 1.02 | locus YOR083W, strain WHI5, stronger effect = lower value 0.993 | locus YOR106W, strain vam3, stronger effect = lower value 0.981 | locus YOR136W, strain idh2, stronger effect = lower value 0.983 | locus YOR144C, strain elg1, stronger effect = lower value 0.988 | locus YOR184W, strain ser1, stronger effect = lower value 1 | locus YOR231W, strain MKK1, stronger effect = lower value 0.972 | locus YOR265W, strain rbl2, stronger effect = lower value 1.02 | locus YOR270C, strain vph1, stronger effect = lower value 0.925 | locus YOR290C, strain snf2, stronger effect = lower value 0.992 | locus YOR316C, strain cot1, stronger effect = lower value 0.973 | locus YPL051W, strain arl3, stronger effect = lower value 0.995 | locus YPL055C, strain LGE1, stronger effect = lower value 0.989 | locus YPL078C, strain atp4, stronger effect = lower value 1.02 | locus YPL106C, strain sse1, stronger effect = lower value 0.945 | locus YPL240C, strain hsp82, stronger effect = lower value 1.04 | locus YPL256C, strain CLN2, stronger effect = lower value 0.962 | locus YPR119W, strain clb2, stronger effect = lower value 0.984 | locus YPR141C, strain kar3, stronger effect = lower value 0.983 | locus YPR163C, strain tif3, stronger effect = lower value 0.984 | locus YPR167C, strain met16, stronger effect = lower value 0.997 | strain wtn01, stronger effect = lower value 1
